Only some compounds are listed: those with a hit (about 2.8% of all), similar ones and a draw of the others.
CF NFkB inh: inhibitors of cystic fibrosis induced NF-kB. KKLEB NF-kB-GFP reporter, PAF-induced, GFP fluorescence overnight. inhibition, % at 5 µM. 360,000 tested, 0.86% active;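 active means at least 50% inhibition at 5 µM, scaled per plate between neutral and stimulator controls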;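 further: PAF is a Pseudomonas aeruginosa culture filtrate used as stimulus; plate controls were PAF-stimulated DMSO wells for no effect and unstimulated DMSO wells for full effect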
TRPM1 prom inh: MITF TRPM1 promoter inhibition in SK-MEL-5 cells; SK-MEL-5 TRPM1 promoter luciferase, 24 h; 330,000 tested, 0.83% active; inhibition, % at 12.5 µM;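 active means mean inhibition across replicates of 60% or more, whatever share of single replicates reaches that level; inconclusive means some that reach 60%, reason not given; inactive means mean inhibition across replicates below 60%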
HIF-2a block: HIF-2a inhibition; 786-0 RCC cells HIF-2a reporter, luciferase luminescence, overnight; inhibition, % at 18.8 µM; 360,000 tested, 0.72% active; AID 624352;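 active means inhibition of the luminescence signal of 40% or more relative to plate controls, in a single-dose primary screen at 18.75 µM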
KKLEB tox: reduces viability of KKLEB cystic fibrosis airway cells; 360,000 tested, 0.36% active; activity change (cytotoxicity), % at 5 µM; KKLEB CF airway cells viability, ATPlite luminescence, overnight; stronger effect = lower value; cells stimulated with P. aeruginosa culture filtrate;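 active means corrected activity change at or below -50% at 5 µM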
Shn3 3UTR inh: inhibitors of Schnurri-3 3'UTR reporter in osteoblasts; Clone20 osteoblast Shn3 3'UTR firefly luciferase, 24 h; inhibition, % at 12.5 µM; 360,000 tested, 0.52% active;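 active means mean inhibition of at least 75% with every replicate also reaching 75%; inconclusive means mean inhibition at least 75% but some replicate below; inactive means mean inhibition below 75%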;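 further: 0% = median of neutral control wells and 100% = pilot-screen positive control compound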
Peg3 promoter: reduces Peg3 promoter-driven luciferase expression in HeLa; AID 588405; HeLa PEG-Prom luciferase reporter, luminescence, overnight; 360,000 tested, 1.7% active; inhibition, % at 20 µM;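 active means inhibition of at least 50% at 20 µM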
* marks the source's active call; other numbers are inactive results.

COc1ccc(/C=N/Nc2ncnc3c2[nH]c2ccc(C)cc23)c(OC)c1OC was read as CF NFkB inh 9, TRPM1 prom inh 2, HIF-2a block -10, KKLEB tox -7, Shn3 3UTR inh 0 and Peg3 promoter 73*.
Cc1ccc(-c2nc(-c3ccccc3)no2)c(Cl)c1 was read as CF NFkB inh -2, TRPM1 prom inh 49, HIF-2a block 61*, KKLEB tox -80*, Shn3 3UTR inh 44 and Peg3 promoter 9.
CCCCC(=O)Nc1cccc(-c2csc(-c3ccccc3)n2)c1 was read as CF NFkB inh -4, TRPM1 prom inh -35, HIF-2a block -141, KKLEB tox 9, Shn3 3UTR inh -12 and Peg3 promoter -83.
`O=C(N/N=C/c1ccc([N+](=O)[O-])o1)c1cc2c(ccc3ccccc32)o1` gave CF NFkB inh -18, TRPM1 prom inh inconclusive, HIF-2a block -7, KKLEB tox -12, Shn3 3UTR inh 14 and Peg3 promoter 54*.
Screening Cc1cc(C)cc(NC(=O)c2ccc([N+](=O)[O-])o2)c1 returned CF NFkB inh 85*, TRPM1 prom inh 65*, HIF-2a block 19, KKLEB tox -68*, Shn3 3UTR inh 35 and Peg3 promoter 75*.
`Cc1cccc2c1-c1sc(C(=O)NCCCN3CCC(C)CC3)cc1CO2` gave CF NFkB inh 8, TRPM1 prom inh 2, HIF-2a block -20, KKLEB tox 4, Shn3 3UTR inh -13 and Peg3 promoter 75*.
Cc1cccc(NC(=O)CNC(=O)c2cc(S(=O)(=O)N(C)C)ccc2N2CCCC2)c1C was read as CF NFkB inh 6, HIF-2a block 3, KKLEB tox 3, Shn3 3UTR inh 19 and Peg3 promoter -2.
`CCCCC(=O)Nc1ccccc1CC` gave CF NFkB inh -16, TRPM1 prom inh 12, HIF-2a block 11, KKLEB tox 8, Shn3 3UTR inh 4 and Peg3 promoter -1.
`CCCCc1ccc(NC(=O)Nc2cc(C)nn2C)cc1` gave CF NFkB inh 0, TRPM1 prom inh 6, HIF-2a block -26, KKLEB tox 0, Shn3 3UTR inh -1 and Peg3 promoter 3.
For COc1cccc(/C=N/NC(=O)c2ccc3nc[nH]c3c2)c1O the results were CF NFkB inh -5, TRPM1 prom inh 5, HIF-2a block 2, KKLEB tox 3, Shn3 3UTR inh 16 and Peg3 promoter 0.
For CN(C)CCCN(C(=O)c1ccc(S(=O)(=O)N2CCCC2)cc1)c1nc2ccc(Br)cc2s1 the results were CF NFkB inh -2, TRPM1 prom inh 83*, HIF-2a block -16, KKLEB tox -14, Shn3 3UTR inh -21 and Peg3 promoter -11.
Screening Cc1ccccc1NC(=O)CSc1nc2ncc(Cl)cc2[nH]1 returned CF NFkB inh 18, TRPM1 prom inh 3, HIF-2a block -15, KKLEB tox -7, Shn3 3UTR inh -6 and Peg3 promoter 21.
For Cc1noc(C)c1COc1ccccc1C(=O)N(C)CC(=O)Nc1ccc(F)cc1 the results were CF NFkB inh 9, TRPM1 prom inh -12, HIF-2a block -1, KKLEB tox -3, Shn3 3UTR inh 48 and Peg3 promoter -3.
`CCC1C/C(=C\c2cccnc2)C(=O)/C(=C/c2cccnc2)C1` (configuration not stated) gave CF NFkB inh 93*, TRPM1 prom inh 97*, HIF-2a block 92*, KKLEB tox -66*, Shn3 3UTR inh 40 and Peg3 promoter 109*.
For Cc1ccn2c(NC3CCCCC3)c(-c3cccc(-c4cccc(Cl)c4)c3)nc2c1 the results were CF NFkB inh 18, TRPM1 prom inh -11, HIF-2a block -13, KKLEB tox -9, Shn3 3UTR inh 12 and Peg3 promoter 56*.
`CCCCNc1c(-c2cccc(-c3cc(C(C)=O)cs3)c2)nc2ccc(C)cn12` gave CF NFkB inh 83*, TRPM1 prom inh 5, HIF-2a block -174, KKLEB tox -93*, Shn3 3UTR inh 14 and Peg3 promoter 62*.
Screening CC(=O)n1cc(C(C[N+](=O)[O-])SCCN)c2ccccc21 (configuration not stated) returned CF NFkB inh 29, TRPM1 prom inh 86*, HIF-2a block 31, KKLEB tox 0, Shn3 3UTR inh 43 and Peg3 promoter 47.
O=[N+]([O-])c1cc(-c2nc(-c3ccncc3)no2)cc([N+](=O)[O-])c1 was read as CF NFkB inh -52, TRPM1 prom inh 32, HIF-2a block -114, KKLEB tox 5, Shn3 3UTR inh -17 and Peg3 promoter -137.
For O=C(CN(c1ccc(Br)cc1)S(=O)(=O)c1ccc(Cl)c([N+](=O)[O-])c1)NCCc1ccccc1 the results were CF NFkB inh -27, TRPM1 prom inh 48, HIF-2a block 20, KKLEB tox -8, Shn3 3UTR inh 27 and Peg3 promoter 65*.
CCCCCSc1nncc(=O)[nH]1 was read as CF NFkB inh -9, TRPM1 prom inh 4, HIF-2a block 0, KKLEB tox 2, Shn3 3UTR inh -5 and Peg3 promoter 2.
COc1ncnc2c1ncn2CCCN1CCN(Cc2ccc(C)cc2)CC1 was read as CF NFkB inh 2, HIF-2a block 10, KKLEB tox 1, Shn3 3UTR inh 2 and Peg3 promoter 9.
For C=CCN=C1NN=C(c2ccc3c(c2)OCCO3)CS1 the results were CF NFkB inh 6, TRPM1 prom inh 69*, HIF-2a block -17, KKLEB tox -10, Shn3 3UTR inh -10 and Peg3 promoter 2.
`CCNc1ccc(Br)cc(C(=O)/C=C/c2c(Cl)cccc2Cl)c1=O` gave CF NFkB inh -8, TRPM1 prom inh 83*, HIF-2a block 68*, KKLEB tox 5, Shn3 3UTR inh 57 and Peg3 promoter 104*.
Screening O=C(CN1C(=O)NC2(CCc3ccccc32)C1=O)c1ccc(Cl)cc1 (configuration not stated) returned CF NFkB inh 1, TRPM1 prom inh 4, HIF-2a block 14, KKLEB tox 0, Shn3 3UTR inh 4 and Peg3 promoter -5.
`CCCN(CC(=O)Nc1ccccc1C)C(=O)c1ccc(N2CCCCC2)c([N+](=O)[O-])c1` gave CF NFkB inh 4, TRPM1 prom inh 7, HIF-2a block -1, KKLEB tox 11, Shn3 3UTR inh 17 and Peg3 promoter -4.
For O=C(COc1cccc(NC(=O)c2cccc([N+](=O)[O-])c2)c1)c1ccc(Br)cc1 the results were CF NFkB inh 4, TRPM1 prom inh 15, HIF-2a block 1, KKLEB tox 2, Shn3 3UTR inh 35 and Peg3 promoter 50*.

Screening data from PubChem.
